Of roughly 8,800 targets only a part is listed; those with a hit were picked by preference. About 0.5% of all pairs of compound and target were hits.
Key:
Experiment in all cases: log2 fold change, soluble protein after heating vs DMSO (PISA); higher = thermal stabilisation; K562 lysate, 10 uM; active = over 0.2 and 3.5 SD of the protein, either way, in both replicates (recomputed)
[1] = compound: C=CC(=O)N1CCC[C@@H](n2nc(-c3ccc(Oc4ccccc4)cc3)c3c(N)ncnc32)C1 [ibrutinib]
How it was run: (§1)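 Values give the log-two fold change in thermal stability against solvent controls, from duplicates. Crude K562 extract at 1 mg/mL protein, made by dounce homogenisation in PBS pH 7.4 with 1 mM MgCl2, was treated with 10 μM compound for 30 min. After 3 min heating across 48°C-58°C, aliquots were pooled, adjusted to 0.5% NP-40 at 4°C and centrifuged at 21,000xg for 90 min. The supernatant was measured by TMTpro 16plex LC-MS/MS with channel sums equalised.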

[2] = compound: CC(=O)c1cnc2ccc(-c3cc(Cl)c(O)c(Cl)c3)nc2c1N[C@H]1CC[C@H](CN(C)C)CC1
How it was run: as §1

[3] = compound: CC(C)(C)Cn1c(N)nc2ccc(-c3[nH]c(C(C)(C)C)nc3-c3ccc(F)cc3)nc21 [ralimetinib]
How it was run: as §1

[4] = compound: CC(C)(O)CC(=O)NCCn1ccc2ncnc(Nc3ccc(Oc4cccc(C(F)(F)F)c4)c(Cl)c3)c21
How it was run: as §1

[5] = compound: CC(C)C1=C2N=C(C=C(N2N=C1)NCC3=CC=CC=C3)NCCCCCCN
How it was run: as §1

[6] = compound: CC1=C(C(CC(=O)N1)C2=CC=C(C=C2)C(F)(F)F)C(=O)NC3=C(C=C4C(=C3)C=NN4)F
How it was run: as §1

[7] = compound: CC1=C(C2=C(C=C1)C(=O)C3=CC=CC=C3N2CCCN)C
How it was run: as §1

[8] = compound: CC1=C(C=C(C=C1)NC(=O)C2=CC(=CC=C2)C(C)(C)C#N)NC3=CC4=C(C=C3)N=CN(C4=O)C
How it was run: as §1

[9] = compound: CC1=C(C=C(C=C1)NC(=O)C2=CC(=CC=C2)N(C)C)NC(=O)C3=CC=C(C=C3)O
How it was run: as §1

[10] = compound: CC1=CC=C(C=C1)SC2=C3C=C(SC3=CN=C2)C(=O)N
How it was run: as §1

[11] = compound: CCCS(=O)(=O)Nc1ccc(F)c(C(=O)c2c[nH]c3ncc(-c4ccc(Cl)cc4)cc23)c1F [vemurafenib]
How it was run: as §1

[12] = compound: CCCS(=O)(=O)Nc1ccc(F)c(C(=O)c2c[nH]c3ncc(Cl)cc23)c1F
How it was run: as §1

[13] = compound: CCN(CCCOc1ccc2c(Nc3cc(CC(=O)Nc4cccc(F)c4)[nH]n3)ncnc2c1)CCOP(=O)(O)O [barasertib]
How it was run: as §1

[14] = compound: CC[C@@H]1C(=O)N(C)c2cnc(Nc3ccc(C(=O)NC4CCN(C)CC4)cc3OC)nc2N1C1CCCC1
How it was run: as §1

[15] = compound: CC[C@@H]1C(=O)N(C)c2cnc(Nc3ccc(C(=O)N[C@H]4CC[C@H](N5CCN(CC6CC6)CC5)CC4)cc3OC)nc2N1C(C)C [volasertib]
How it was run: as §1

[16] = compound: CCn1c(C(=O)N(C2CC2)C2CC2)cc2c3c(ncn3C)c(Nc3cc(C)n(C)n3)nc21
How it was run: as §1

[17] = compound: CCn1cc(-c2ccnc3[nH]c(-c4cccc(CN(C)C)c4)cc23)c(-c2ccc(NC(=O)N(C)C)cc2)n1
How it was run: as §1

[18] = compound: CN1CCC(CNc2ccc3ncc(-c4cccc(OC(F)(F)F)c4)n3n2)CC1
How it was run: as §1

[19] = compound: CN1CCN(CCOc2cc(OC3CCOCC3)c3c(Nc4c(Cl)ccc5c4OCO5)ncnc3c2)CC1 [saracatinib]
How it was run: as §1

[20] = compound: CN1CCN(c2nc(C3=C(c4c[nH]c5ccccc45)C(=O)NC3=O)c3ccccc3n2)CC1 [sotrastaurin]
How it was run: as §1

Measured: log2 fold change

MAPK14 isoform 2 (UniProt Q16539)
active: [3] 0.97 | [8] 0.973
inactive: [1] 0.03 | [2] 0.249 | [4] -0.047 | [5] -0.003 | [6] 0.02 | [7] -0.027 | [9] 0.419 | [10] 0.011 | [11] 0.189 | [12] 0.046 | [13] 0.079 | [14] -0.076 | [15] -0.078 | [16] 0.003 | [17] 0.303 | [18] -0.101 | [19] 0.192 | [20] -0.029

MICU2 (UniProt Q8IYU8)
inactive: [1] 0.036 | [2] -0.095 | [3] -0.019 | [4] -0.026 | [5] -0.016 | [6] -0.019 | [7] -0.004 | [8] 0.012 | [9] -0.018 | [10] 0.013 | [11] -0.061 | [12] 0.043 | [13] 0.109 | [14] -0.023 | [15] 0 | [16] -0.036 | [17] 0.013 | [18] -0.101 | [19] 0.021 | [20] 0.126

MED12 isoform 2 (UniProt Q93074)
Chain of UniProt Q93074 (Q93074 whole entry, looked up): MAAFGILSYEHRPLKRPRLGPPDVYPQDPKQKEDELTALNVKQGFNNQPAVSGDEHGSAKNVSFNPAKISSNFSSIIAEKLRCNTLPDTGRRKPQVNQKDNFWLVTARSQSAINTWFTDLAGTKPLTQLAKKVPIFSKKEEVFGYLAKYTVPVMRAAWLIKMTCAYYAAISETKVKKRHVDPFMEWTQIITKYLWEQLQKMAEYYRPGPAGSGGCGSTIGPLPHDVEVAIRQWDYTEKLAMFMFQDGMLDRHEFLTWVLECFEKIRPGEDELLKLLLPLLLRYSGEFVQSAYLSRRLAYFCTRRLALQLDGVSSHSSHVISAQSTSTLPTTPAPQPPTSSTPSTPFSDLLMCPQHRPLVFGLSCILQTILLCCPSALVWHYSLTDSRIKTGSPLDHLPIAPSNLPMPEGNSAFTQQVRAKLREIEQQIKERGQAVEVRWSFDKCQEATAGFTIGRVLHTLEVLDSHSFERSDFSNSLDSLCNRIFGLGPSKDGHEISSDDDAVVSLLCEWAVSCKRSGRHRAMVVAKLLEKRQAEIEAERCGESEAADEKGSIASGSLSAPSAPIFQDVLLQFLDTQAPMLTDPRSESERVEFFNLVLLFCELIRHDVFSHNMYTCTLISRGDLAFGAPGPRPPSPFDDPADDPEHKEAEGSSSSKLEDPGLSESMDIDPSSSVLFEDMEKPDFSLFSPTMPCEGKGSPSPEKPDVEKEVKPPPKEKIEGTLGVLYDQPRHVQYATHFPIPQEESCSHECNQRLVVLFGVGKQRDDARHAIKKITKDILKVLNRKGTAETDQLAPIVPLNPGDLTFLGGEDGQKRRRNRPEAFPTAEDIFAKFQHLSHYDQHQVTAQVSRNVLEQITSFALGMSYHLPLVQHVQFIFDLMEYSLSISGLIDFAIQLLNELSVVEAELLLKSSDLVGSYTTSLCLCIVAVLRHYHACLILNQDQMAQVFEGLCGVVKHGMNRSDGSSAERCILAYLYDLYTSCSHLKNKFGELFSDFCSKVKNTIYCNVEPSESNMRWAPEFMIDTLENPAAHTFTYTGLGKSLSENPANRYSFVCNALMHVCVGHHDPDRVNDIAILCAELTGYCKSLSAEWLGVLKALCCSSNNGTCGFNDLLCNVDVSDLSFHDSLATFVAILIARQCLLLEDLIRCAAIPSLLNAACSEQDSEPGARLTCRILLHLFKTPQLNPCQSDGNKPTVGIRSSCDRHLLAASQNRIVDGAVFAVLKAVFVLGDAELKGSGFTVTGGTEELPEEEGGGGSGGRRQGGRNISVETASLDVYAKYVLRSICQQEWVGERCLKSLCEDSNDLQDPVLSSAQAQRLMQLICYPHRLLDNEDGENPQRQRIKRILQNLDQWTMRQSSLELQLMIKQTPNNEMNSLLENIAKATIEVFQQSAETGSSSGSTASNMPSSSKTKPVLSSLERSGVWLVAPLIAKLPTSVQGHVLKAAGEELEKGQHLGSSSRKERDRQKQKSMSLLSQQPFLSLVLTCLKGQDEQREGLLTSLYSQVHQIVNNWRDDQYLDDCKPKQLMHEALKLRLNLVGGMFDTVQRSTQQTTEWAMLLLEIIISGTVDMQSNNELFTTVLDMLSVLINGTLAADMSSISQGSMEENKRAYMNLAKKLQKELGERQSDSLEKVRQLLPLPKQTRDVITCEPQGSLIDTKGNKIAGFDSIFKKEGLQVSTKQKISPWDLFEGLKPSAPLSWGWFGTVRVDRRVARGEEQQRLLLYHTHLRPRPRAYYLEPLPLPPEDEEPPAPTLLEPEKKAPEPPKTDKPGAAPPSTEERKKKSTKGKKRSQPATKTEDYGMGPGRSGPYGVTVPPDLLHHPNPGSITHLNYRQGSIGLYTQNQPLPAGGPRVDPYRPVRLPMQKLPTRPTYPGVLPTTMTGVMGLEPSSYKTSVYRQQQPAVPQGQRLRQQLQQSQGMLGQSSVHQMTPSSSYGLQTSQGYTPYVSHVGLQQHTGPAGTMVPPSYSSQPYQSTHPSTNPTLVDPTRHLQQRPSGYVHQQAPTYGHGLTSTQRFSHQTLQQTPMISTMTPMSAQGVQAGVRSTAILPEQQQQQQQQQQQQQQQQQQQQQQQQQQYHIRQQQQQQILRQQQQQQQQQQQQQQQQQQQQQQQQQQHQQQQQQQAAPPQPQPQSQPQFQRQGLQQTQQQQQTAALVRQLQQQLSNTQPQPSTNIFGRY
inactive: [1] 0.004 | [2] -0.019 | [3] 0.022 | [4] -0.009 | [5] -0.005 | [6] 0.009 | [7] 0.003 | [8] -0.005 | [9] 0.037 | [10] 0.02 | [11] -0.075 | [12] 0.005 | [13] 0.057 | [14] -0.012 | [15] -0.065 | [16] 0.037 | [17] 0.002 | [18] -0.066 | [19] 0.026 | [20] 0.022

MAP2K3 isoform 3 (UniProt P46734)
Chain of UniProt P46734 (P46734 whole entry, looked up): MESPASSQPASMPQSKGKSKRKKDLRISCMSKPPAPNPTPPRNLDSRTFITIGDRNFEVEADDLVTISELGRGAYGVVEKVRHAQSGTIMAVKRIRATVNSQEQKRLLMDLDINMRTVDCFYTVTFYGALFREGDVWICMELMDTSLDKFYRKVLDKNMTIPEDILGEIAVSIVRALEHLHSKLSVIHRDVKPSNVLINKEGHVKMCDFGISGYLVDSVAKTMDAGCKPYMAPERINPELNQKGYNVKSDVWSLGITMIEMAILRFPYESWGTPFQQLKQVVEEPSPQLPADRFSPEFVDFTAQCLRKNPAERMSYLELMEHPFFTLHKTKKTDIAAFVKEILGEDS
inactive: [1] -0.041 | [2] 0.095 | [3] 0.012 | [4] -0.008 | [5] -0.15 | [6] 0.019 | [7] -0.095 | [8] 0.021 | [9] 0.123 | [10] 0.114 | [11] 0.065 | [12] -0.042 | [13] 0.032 | [14] -0.125 | [15] 0.07 | [16] -0.063 | [17] 0.191 | [18] 0.04 | [19] 0.113 | [20] -0.008

LIG3 (UniProt P49916)
Chain of UniProt P49916 (P49916 whole entry, looked up): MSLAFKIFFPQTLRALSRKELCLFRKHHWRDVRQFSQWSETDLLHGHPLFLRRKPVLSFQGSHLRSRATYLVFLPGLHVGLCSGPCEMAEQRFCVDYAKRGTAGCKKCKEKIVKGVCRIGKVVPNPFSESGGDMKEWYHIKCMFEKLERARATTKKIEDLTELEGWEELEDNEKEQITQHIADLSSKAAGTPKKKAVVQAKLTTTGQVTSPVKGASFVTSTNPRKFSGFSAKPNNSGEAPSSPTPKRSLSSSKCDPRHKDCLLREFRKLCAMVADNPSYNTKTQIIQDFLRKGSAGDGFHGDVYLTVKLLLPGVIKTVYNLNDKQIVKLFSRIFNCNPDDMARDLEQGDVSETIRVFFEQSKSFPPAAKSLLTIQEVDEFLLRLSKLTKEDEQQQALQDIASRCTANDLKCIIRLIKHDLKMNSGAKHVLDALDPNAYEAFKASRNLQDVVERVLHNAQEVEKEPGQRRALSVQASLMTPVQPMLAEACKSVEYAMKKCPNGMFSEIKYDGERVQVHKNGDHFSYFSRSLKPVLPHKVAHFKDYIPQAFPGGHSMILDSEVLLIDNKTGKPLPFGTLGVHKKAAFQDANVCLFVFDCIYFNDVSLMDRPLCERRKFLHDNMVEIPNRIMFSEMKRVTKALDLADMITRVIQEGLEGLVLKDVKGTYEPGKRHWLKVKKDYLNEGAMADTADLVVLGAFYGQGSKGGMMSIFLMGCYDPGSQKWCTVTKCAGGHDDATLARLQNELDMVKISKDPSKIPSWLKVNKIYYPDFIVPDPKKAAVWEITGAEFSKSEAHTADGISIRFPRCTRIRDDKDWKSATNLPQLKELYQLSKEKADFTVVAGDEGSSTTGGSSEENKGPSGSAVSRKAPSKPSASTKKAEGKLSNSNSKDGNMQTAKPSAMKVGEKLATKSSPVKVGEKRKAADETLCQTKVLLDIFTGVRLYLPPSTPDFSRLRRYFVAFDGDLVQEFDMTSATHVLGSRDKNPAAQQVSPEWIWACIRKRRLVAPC
inactive: [1] -0.006 | [2] 0.007 | [3] 0.063 | [4] 0.023 | [5] -0.002 | [6] -0.018 | [7] 0.04 | [8] -0.015 | [9] 0.028 | [10] 0.015 | [11] -0.029 | [12] -0.003 | [13] 0.019 | [14] -0.127 | [15] -0.028 | [16] 0.031 | [17] -0.033 | [18] -0.011 | [19] 0.018 | [20] 0.009

KPNA4 (UniProt O00629)
Chain of UniProt O00629 (O00629 whole entry, looked up): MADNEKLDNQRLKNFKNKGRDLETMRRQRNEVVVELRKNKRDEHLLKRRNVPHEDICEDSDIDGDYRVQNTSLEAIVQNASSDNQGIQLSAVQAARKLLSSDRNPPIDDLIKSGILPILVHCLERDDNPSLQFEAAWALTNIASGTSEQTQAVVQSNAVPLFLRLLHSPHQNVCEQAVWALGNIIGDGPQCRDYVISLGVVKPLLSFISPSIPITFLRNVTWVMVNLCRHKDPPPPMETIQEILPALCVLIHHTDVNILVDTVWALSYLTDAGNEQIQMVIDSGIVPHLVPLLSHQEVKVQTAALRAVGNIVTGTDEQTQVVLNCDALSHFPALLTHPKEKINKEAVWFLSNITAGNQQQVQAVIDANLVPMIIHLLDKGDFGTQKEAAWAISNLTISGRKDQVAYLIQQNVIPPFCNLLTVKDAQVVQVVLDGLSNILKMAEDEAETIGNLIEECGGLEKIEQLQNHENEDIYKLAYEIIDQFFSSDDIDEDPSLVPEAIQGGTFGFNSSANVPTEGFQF
inactive: [1] -0.037 | [2] -0.047 | [3] -0.024 | [4] 0.002 | [5] 0.019 | [6] 0.003 | [7] 0.019 | [8] 0.019 | [9] 0 | [10] -0.018 | [11] -0.003 | [12] 0.017 | [13] -0.089 | [14] 0.048 | [15] 0.026 | [16] -0.022 | [18] 0.103 | [19] -0.032 | [20] 0.03
active: [17] -0.318

MFF isoform 2 (UniProt Q9GZY8)
Chain of UniProt Q9GZY8 (Q9GZY8 whole entry, looked up): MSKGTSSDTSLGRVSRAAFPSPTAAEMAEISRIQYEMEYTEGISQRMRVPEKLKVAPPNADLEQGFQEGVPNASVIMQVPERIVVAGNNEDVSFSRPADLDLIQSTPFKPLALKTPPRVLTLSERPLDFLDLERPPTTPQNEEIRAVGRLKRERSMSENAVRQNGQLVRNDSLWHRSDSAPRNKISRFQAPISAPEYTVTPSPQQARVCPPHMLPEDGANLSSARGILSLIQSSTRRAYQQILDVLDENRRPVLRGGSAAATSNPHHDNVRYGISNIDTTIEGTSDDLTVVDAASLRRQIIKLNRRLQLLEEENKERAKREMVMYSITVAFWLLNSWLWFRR
inactive: [1] 0.007 | [2] -0.044 | [3] -0.03 | [4] -0.033 | [5] -0.052 | [6] 0 | [7] 0.004 | [8] 0.032 | [9] 0.022 | [10] -0.024 | [11] 0.019 | [12] 0.027 | [13] 0.027 | [14] 0.032 | [15] -0.014 | [16] 0.035 | [18] 0.036 | [19] 0.011 | [20] -0.044
active: [17] -0.234

LUC7L (UniProt Q9NQ29)
Chain of UniProt Q9NQ29 (Q9NQ29 whole entry, looked up): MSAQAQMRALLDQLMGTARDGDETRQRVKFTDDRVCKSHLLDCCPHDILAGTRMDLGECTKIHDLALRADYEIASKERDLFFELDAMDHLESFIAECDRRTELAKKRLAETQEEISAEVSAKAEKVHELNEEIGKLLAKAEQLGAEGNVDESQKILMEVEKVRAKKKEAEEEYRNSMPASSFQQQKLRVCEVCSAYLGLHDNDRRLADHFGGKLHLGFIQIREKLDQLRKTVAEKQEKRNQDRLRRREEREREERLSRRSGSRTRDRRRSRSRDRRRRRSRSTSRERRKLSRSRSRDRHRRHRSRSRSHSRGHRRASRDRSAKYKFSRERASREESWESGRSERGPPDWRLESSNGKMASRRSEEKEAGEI
inactive: [1] 0.007 | [2] 0.003 | [3] 0.008 | [4] 0.027 | [5] 0.056 | [6] 0.002 | [7] 0.007 | [8] -0.04 | [9] -0.01 | [10] 0.02 | [11] 0.019 | [12] -0.014 | [13] 0.024 | [14] -0.072 | [15] 0.028 | [16] -0.004 | [17] 0.172 | [18] -0.008 | [19] -0.013 | [20] -0.068

Source: the supplement of paper PMC10849652
